Luc counter: Counterscreen for Luciferase (Kinase-Glo TM) Inhibition; Luciferin 4-monooxygenase (Photuris pensylvanica), Q27757; Kinase-Glo luciferase, ATP luminescence, 8 min; Potency, µM (doses to about 38.3 µM), for the others: top-dose activity change, negative = inhibition, hits mostly inhibitors; 200,000 tested, 0.28% active; AID 1379, 2008; note: % is set by controls: 0 for no effect and ±100 for the full control effect; nearly all actives have a fitted effect of over 60% in size
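Light output from Kinase-Glo luciferase with luciferin and 10 uM ATP in 50 mM imidazole pH 7.2, KCl, MgCl2, Tween 20, BSA; compound pin-delivered, 8-min ambient incubation, then luminescence read.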
ELG1 genotox: qHTS screen for small molecules that induce genotoxicity in human embryonic kidney (HEK293T) cells expressing luciferase-tagged ELG1 | HEK293T ELG1-luciferase reporter, luminescence, 16 h | Potency, µM (top dose mostly 46 µM), for inactives: top-dose activity change, positive = activation, most hits filed as activators | 330,000 tested, 1.3% active; note: % of control where 0% means no effect; nearly all actives have a fitted effect of over 60% in size
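Luminescence read-out: rising ELG1-luciferase signal, reflecting elevated ELG1 protein under genetic stress, flags genotoxic compounds. Cells were treated for 16 hr at 37 °C before ONE-Glo detection.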
NPC1 promoter act: qHTS Assay for NPC1 Promoter Activators | Huh7 NPC1 promoter luciferase reporter, 24 h | Potency, µM (highest dose often 9.22 µM), for the others: at the highest dose activation, usual class: activators | 320,000 tested, 2.4% active; note: % of control where 0% means no effect; nearly all actives have a fitted effect of over 60% in size
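Luciferase expression driven by the NPC1 promoter was measured in stably transfected Huh7 cells after a 24 h compound incubation, using a luciferase reagent and a luminescence read.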
SMN2 splice enh: qHTS Assay for Enhancers of SMN2 Splice Variant Expression; HEK293 SMN2-luciferase splicing reporter, luminescence, 30-36 h; Potency, µM (top dose mostly 46.1 µM), without a hit: at the highest dose activity change, positive = activation, actives largely listed as activators; 210,000 tested, 2.8% active; AID 1458, 2008; note: % of control where 0% means no effect; nearly all actives have a fitted effect of over 55% in size
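qHTS luciferase splicing reporter: luminescence rises when SMN2 exon 7 is included in transfected HEK293 cells. Compound exposure lasted 30-36 h at 37C, with 4.5 mM final sodium butyrate as control, followed by a ONE-Glo read.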
FLuc modulator: qHTS profiling assay for firefly luciferase inhibitor/activator using purifed enzyme and Km concentrations of substrates (counterscreen for miR-21 project). purified FLuc, Km substrates, luminescence inhibition. Potency, µM (top dose mostly 57.5 µM), inactives show top-dose activity change, negative = inhibition, actives largely listed as inhibitors. 360,000 tested, 6.9% active. AID 588342, 2011;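 note: plate controls were vehicle for no effect and reference inhibitor for full effect; nearly all actives have a fitted effect of over 55% in size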
Target sequence (P08659 whole entry, looked up): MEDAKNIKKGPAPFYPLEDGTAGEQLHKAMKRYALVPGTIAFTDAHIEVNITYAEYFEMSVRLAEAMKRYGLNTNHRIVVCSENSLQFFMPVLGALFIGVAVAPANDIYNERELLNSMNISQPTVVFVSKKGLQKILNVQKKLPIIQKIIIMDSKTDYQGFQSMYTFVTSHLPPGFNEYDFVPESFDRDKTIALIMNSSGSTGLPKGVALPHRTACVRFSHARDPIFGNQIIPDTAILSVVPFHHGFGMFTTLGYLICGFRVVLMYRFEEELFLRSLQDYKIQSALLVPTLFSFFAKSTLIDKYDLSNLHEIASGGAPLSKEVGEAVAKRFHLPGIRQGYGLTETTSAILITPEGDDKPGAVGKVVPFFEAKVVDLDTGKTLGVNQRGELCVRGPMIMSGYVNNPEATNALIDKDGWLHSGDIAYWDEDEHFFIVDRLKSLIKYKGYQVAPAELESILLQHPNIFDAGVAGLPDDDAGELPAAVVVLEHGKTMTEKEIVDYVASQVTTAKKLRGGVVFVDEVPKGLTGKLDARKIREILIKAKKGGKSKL
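Biochemical qHTS of compounds, final roughly 60 µM downward over six points, against 10 nM purified firefly luciferase using Km concentrations of substrates (10 uM D-luciferin, 10 uM ATP) in Tris acetate pH 7.5 buffer; luminescence output.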
Rab9 promoter act: qHTS Assay for Rab9 Promoter Activators; Potency, µM (titrated, usually from 9.22 µM), for the others: at the highest dose activation, negative = inhibition, actives largely listed as activators; Huh7 Rab9 promoter-luciferase reporter, luminescence, 24 h; 320,000 tested, 2.8% active; note: % of control where 0% means no effect; nearly all actives have a fitted effect of over 60% in size
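Measured in stably transfected Huh7 cells bearing a Rab9 promoter–luciferase construct: 24 h compound treatment at 37 °C, followed by luminescence detection.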
Starred values were filed as active, the others as inactive. The list is not random: actives were taken first. Their share in the collection is about 7.5%. Calls come from the whole dose curve; as a rule, active = well fitted curve in the direction sought with a large enough effect; inconclusive = small, poorly fitted or top-dose-only effect, or another doubt; inactive = no such curve, though single readings can be large; an effect the other way counts as inactive or inconclusive. Potency is the fitted concentration of half-maximal effect.

Results for O=C(Nc1ccccc1C(=O)O)c1ccc(NC(=O)C2CC2)cc1 ?
ELG1 genotox: -11%; NPC1 promoter act: 1%; FLuc modulator: 0%; Rab9 promoter act: 0%

How did Nc1ccc(CSc2ccc(Cl)cc2)cc1 do in these assays?
Luc counter: 0%; ELG1 genotox: inconclusive; NPC1 promoter act: inconclusive; SMN2 splice enh: 26%; FLuc modulator: 27µM*; Rab9 promoter act: inconclusive

Results for O=C(c1ccco1)N1N=C(c2ccc(Cl)cc2)CC1c1ccco1 (stereo unspecified) ?
ELG1 genotox: -2%; NPC1 promoter act: -2%; FLuc modulator: inconclusive; Rab9 promoter act: -1%

Results for CC(=O)c1ccc(OCc2cc(C(=O)N3CCC(Oc4ccccc4C)CC3)no2)cc1 ?
ELG1 genotox: 15%; NPC1 promoter act: inconclusive; FLuc modulator: 19µM*; Rab9 promoter act: inconclusive

Results for C=CCOc1ccc2nc(NC(=O)OC)[nH]c2c1 ?
Luc counter: -3%; ELG1 genotox: 9.2µM*; NPC1 promoter act: 7%; SMN2 splice enh: 11µM*; FLuc modulator: inconclusive; Rab9 promoter act: -2%

How did Cc1c(NC(=O)c2cccs2)cccc1-c1nc2ccccc2s1 do in these assays?
Luc counter: 1%; ELG1 genotox: -3%; NPC1 promoter act: 8%; SMN2 splice enh: -7%; FLuc modulator: 4.3µM*; Rab9 promoter act: 18%

What do the screens show for `CC1CCCCN1Cc1c(O)ccc2c(=O)c(-c3nc4ccccc4s3)coc12` (stereo unspecified)?
ELG1 genotox: 0%; NPC1 promoter act: 24%; FLuc modulator: 21µM*; Rab9 promoter act: 21%

What do the screens show for `CCOc1ccc(CN(C)C(=O)c2cccc(S(=O)(=O)N3CCCC3)c2)cc1OC`?
ELG1 genotox: 3%; NPC1 promoter act: -4%; FLuc modulator: 0%; Rab9 promoter act: -6%

How did Cc1nc(C)c(-c2ccc(SCC(=O)Nc3ccc(C)c(Cl)c3)nn2)s1 do in these assays?
ELG1 genotox: -3%; NPC1 promoter act: -3%; FLuc modulator: inconclusive; Rab9 promoter act: -7%

How did CC(=O)c1ccc(NC(=O)CSc2nc(C3CCCC3)nc3c2c(=O)n(C)c(=O)n3C)cc1 do in these assays?
FLuc modulator: -3%

How did Cc1nn(CC(=O)c2ccccc2Cl)c(C)c1[N+](=O)[O-] do in these assays?
Luc counter: -15%; ELG1 genotox: 15µM*; NPC1 promoter act: inconclusive; SMN2 splice enh: inconclusive; FLuc modulator: 11µM*; Rab9 promoter act: 4µM*

Results for COc1cccc2c1CCc1c-2nc2ccccc2c1C(=O)O ?
ELG1 genotox: inconclusive; NPC1 promoter act: inconclusive; FLuc modulator: 0.95µM*; Rab9 promoter act: inconclusive

Results for Oc1ccccc1OCc1nc2ccccc2s1 ?
Luc counter: -15%; ELG1 genotox: 8.2µM*; NPC1 promoter act: 13%; SMN2 splice enh: 32µM*; FLuc modulator: 5.4µM*; Rab9 promoter act: 29%

What do the screens show for `O=C1c2ccccc2S(=O)(=O)N1CCS(=O)(=O)c1ccc(F)cc1`?
ELG1 genotox: -4%; NPC1 promoter act: 0%; FLuc modulator: -4%; Rab9 promoter act: -2%

How did Cc1nc2cnc(N(C)C)nc2n(C)c1=O do in these assays?
Luc counter: 1%; SMN2 splice enh: 0%

What do the screens show for `CC(=O)N/N=C\c1ccccc1OC/C=C/c1ccccc1`?
ELG1 genotox: 16µM*; NPC1 promoter act: inconclusive; FLuc modulator: -17%; Rab9 promoter act: 27%

How did COc1ccc(-c2csc(NC(=O)c3cccc(N4C(=O)CCC4=O)c3)n2)cc1OC do in these assays?
ELG1 genotox: 0%; NPC1 promoter act: -2%; FLuc modulator: 15µM*; Rab9 promoter act: -5%

Results for Cc1cc(Nc2ccccc2C)n2nc(Cc3ccc(Cl)cc3)nc2n1 ?
SMN2 splice enh: 11%; FLuc modulator: 6%

How did C(=C\c1ccco1)/c1nc2ccccc2[nH]1 do in these assays?
Luc counter: 13µM*; ELG1 genotox: inconclusive; NPC1 promoter act: 3.5µM*; FLuc modulator: 1.9µM*; Rab9 promoter act: 0.63µM*

How did Nc1nc(CSc2ccc(Cl)cc2)nc(N2CCCCC2)n1 do in these assays?
Luc counter: -2%; ELG1 genotox: 0%; NPC1 promoter act: -2%; SMN2 splice enh: -6%; FLuc modulator: inconclusive; Rab9 promoter act: -6%

How did Clc1ccc(-c2nc(-c3ccccn3)no2)cc1Cl do in these assays?
Luc counter: 10µM*; ELG1 genotox: inconclusive; NPC1 promoter act: 0.32µM*; SMN2 splice enh: 2.5µM*; FLuc modulator: 0.95µM*; Rab9 promoter act: 0.56µM*

Results for O=C(NCCc1ccc(F)cc1)c1ccc2c(=O)n3c(nc2c1)CCC3 ?
ELG1 genotox: 15%; NPC1 promoter act: 29%; FLuc modulator: inconclusive; Rab9 promoter act: 3.5µM*

How did Cc1nc(CNC(=O)c2cc(COc3ccc(F)cc3Cl)on2)cs1 do in these assays?
ELG1 genotox: 1%; NPC1 promoter act: -1%; FLuc modulator: 27µM*; Rab9 promoter act: 0%

Results for O=C(NCCc1ccc(Cl)cc1)c1ccc2c(c1)OCO2 ?
ELG1 genotox: inconclusive; NPC1 promoter act: 1.8µM*; FLuc modulator: 12µM*; Rab9 promoter act: 1.8µM*

What do the screens show for `COc1ccc(C(=O)Nc2nc(-c3nnn(-c4ccc(F)cc4F)c3C)ns2)cc1`?
FLuc modulator: -5%
